Screening data as filed in PubChem.
INS-1E GSIS act = primary screen for activators of insulin secretion dependent on glucose, INS-1E cells, GLuc reporter luminescence. 0.61% of 370,000 active. AID 743287. activation, % at 16.6 µM. INS-1E GLuc reporter insulin secretion, 2-3 h;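 active = lowest replicate activation of at least 40%, so every replicate reaches that level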;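 note: 0% = median of neutral control wells and 100% = median of IBMX positive control wells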
RAD52 anneal inh = RAD52 (human) annealing inhibition | recombinant RAD52 DNA annealing, FRET fluorescence | inhibition, % at 18.7 µM | 0.46% of 360,000 active | AID 651710;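 active = every replicate showing at least 50% inhibition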
Target sequence (P43351 whole entry, looked up): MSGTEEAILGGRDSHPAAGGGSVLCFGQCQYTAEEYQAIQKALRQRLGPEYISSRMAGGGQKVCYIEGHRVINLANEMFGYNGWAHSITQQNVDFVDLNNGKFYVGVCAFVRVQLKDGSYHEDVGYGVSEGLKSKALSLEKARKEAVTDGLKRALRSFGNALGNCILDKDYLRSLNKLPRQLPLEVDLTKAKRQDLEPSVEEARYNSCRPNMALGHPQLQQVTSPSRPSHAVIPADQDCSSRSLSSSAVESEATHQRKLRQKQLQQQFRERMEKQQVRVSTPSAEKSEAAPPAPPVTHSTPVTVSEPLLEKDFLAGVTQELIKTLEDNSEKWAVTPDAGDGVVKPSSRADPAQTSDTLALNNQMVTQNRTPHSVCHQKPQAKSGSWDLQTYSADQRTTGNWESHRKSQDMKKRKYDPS
LGR2 inh = inhibitors of bursicon-induced Drosophila LGR2 receptor cAMP signaling. 0.35% of 380,000 active. AID 720647. HEK293 LGR2, CRE-luciferase, bursicon-stimulated, 4 h. inhibition, % at 9.99 µM;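 active = drop in luminescence signal, shown as inhibition above about 50% in the replicate tests, limit read from the data, passing the limit was not always enough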;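 note: agonist challenge used bursicon conditioned medium at about half maximal strength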
EWS-Fli block = blocks EWS/Fli oncoprotein-driven transcription; A673 NR0B1-luciferase reporter, viability-normalised; inhibition, % at 12.6 µM; 0.67% of 350,000 active; AID 651661;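 active = mean inhibition of at least 50% after viability correction, with every replicate also passing that limit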;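 note: firefly luciferase signal divided by Alamar Blue viability fluorescence both relative to DMSO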
RAD54 inh = RAD54 (human) branch migration inhibition | AID 602329 | inhibition, % at 10.4 µM | RAD54 Holliday junction branch migration, FAM/BHQ fluorescence | 0.14% of 360,000 active | Q92698;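 active = mean normalized replicate activity at least 40 and at least half of replicates scoring 40 or more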;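 note: 0% = median of neutral control wells and 100% = median of positive control wells; inhibitors cause a drop in the FAM fluorescence signal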
CFTR F508del cor = CFTR F508del correction in bronchial cells; CFBE cells, YFP halide quenching; stimulated with forskolin plus potentiator P3; % fluorescence drop versus neutral controls; activity (quench increase), % at 7.58 µM; 0.36% of 350,000 active; AID 720511;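 active = mean added fluorescence quench of at least 8% versus neutral control, with both replicates also reaching 8%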;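 note: cells transiently co-express mutant CFTR-F508del with the halide-sensitive YFP; corrector assay measuring rescue of mutant channel to the surface after 24 h compound exposure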
* = called active by the depositor; . = not tested or not shown; ! = a repeat was not active. A selection: hits, their analogues and other compounds. The true share with any hit is near 1.8%.

SMILES	INS-1E GSIS act	RAD52 anneal inh	LGR2 inh	EWS-Fli block	RAD54 inh	CFTR F508del cor
Cc1ccsc1/C=N/NC(=O)CO	13	.	3	.	-5	.
CCN(CC)S(=O)(=O)c1ccc(C)c(NC(=O)CSc2ncc(C(F)(F)F)cc2Cl)c1	169*	.	6	.	.	.
Cc1ccc(NC(=O)CNC(=O)c2sc3ccccc3c2Cl)nc1	70*	-5	-28	8	-6	-1
c1ccc2[nH]c(CCCCCc3nc4ccccc4[nH]3)nc2c1	-6	-1	14	7	3	-1
Cc1sc(NC(=S)NC(=O)CCc2ccccc2)c(C(N)=O)c1C	12	-55	-5	49	.	12*
CCOC(=O)c1ccc(NS(=O)(=O)N2CCCCCC2)cc1	.	.	.	.	5	.
CCn1c2ccccc2c2cc(NC(=O)CNCc3ccccc3OC)ccc21	-2	10	6	57*	-6	3
Cc1ccc(-c2cc(=O)c3cc(C)ccc3[nH]2)cc1	-14	-8	53*	59*	-17	-3
COc1ccc(-c2cnc3c(NC(C)=O)cc(-c4cc(F)ccc4OC)cn23)cc1OC	-1	-11	-14	54*	-2	1
Cc1onc(-c2ccccc2Cl)c1C(=O)Nc1cccc2cccnc12	14	.	28	.	2	.
CCOC(=O)NC1CCc2cc(OC)c(OC)c(OC)c2-c2ccc(OC)c(=O)cc21 (stereo not drawn)	4	-4	21	47	.	-2
COc1ccccc1NC(=O)N1CCCCN2[C@@H](CO)[C@@H](c3ccc(-c4cccc(C)c4)cc3)[C@@H]2C1	-15	-2	7	57*	0	-3
COCCNC(=O)CN1CCC(NC(=O)c2ccco2)CC1	5	-9	2	5	.	.
Cc1ccccc1CNC(=O)Cn1ccc2cc(S(=O)(=O)N3CCCCCC3)ccc21	-19	-19	8	.	6	2
Cc1ccc(CNC(=O)CSc2nc3ccccc3[nH]2)cc1	2	-16	3	-10	-7	-1
Cc1noc(C)c1NC(=O)N(C)C[C@@H]1OCCCC[C@@H](C)Oc2ccc(NS(=O)(=O)c3cn(C)cn3)cc2C(=O)N([C@@H](C)CO)C[C@H]1C	9	.	5	-8	-1	-1
CC(C)Cn1c(SCC(=O)Nc2ccc3[nH]c(=O)[nH]c3c2)nc2ccccc2c1=O	45*	-15	-12	0	-4	3
O=C1NC[C@H](c2ccccc2)OC(=O)[C@H](Cc2ccc(F)cc2)C/C=C\C[C@H]1CC(=O)N(CCO)Cc1ccccc1	-26	3	58*	24	-3	4
O=C(C=Cc1ccccc1)CC(c1ccccc1)N1CCOCC1 (stereo not drawn)	-29	-14	1	59*	-9	-1
COc1ccc(C(=O)Nc2ccc3c(c2)C(=O)c2ccccc2C3=O)cc1OC	62*	.	-13	.	.	.
CCOC(=O)c1cccc(NC(=O)c2ccc(NC(=O)c3ccco3)cc2)c1	34	-7	-7	.	1	-3
COc1ccc2c3c(n(C)c2c1)[C@H](CO)NCC31CCN(S(=O)(=O)c2cccc(C)c2)CC1	-22	55*	10	0	.	3
CC(=O)c1cccc(-c2ccnc3c2CC(C(=O)NCc2ccc(N4CCN(C)CC4)cc2)O3)c1 (stereo not drawn)	-9	27	1	-2	34	-3
COc1cc(/C=C/C(=O)NNC(=O)c2cccc(S(=O)(=O)N(C)C)c2)cc(OC)c1OC	28	-15	-17	-2	-13	-1
COc1ccc2nc(C)cc(SCC(=O)Nc3c(C)cccc3C)c2c1	3	-3	13	74*	.	.
SMILES	INS-1E GSIS act	RAD52 anneal inh	LGR2 inh	EWS-Fli block	RAD54 inh	CFTR F508del cor
O=C1CC(c2ccccc2)CC2=C1C=Nc1ccccc1N2 (stereo not drawn)	10	-9	-4	12	.	9.2*
CC(C)C(NC(=O)Cc1ccccc1)C(=O)N1CCN(c2cccc(Cl)c2)CC1 (stereo not drawn)	.	-9	7	20	3	-2
CCOc1cc(C(=O)OCC(=O)Nc2cc(C)on2)cc(OCC)c1OCC	76*	.	0	.	9	.
C[C@@H]1CN([C@@H](C)CO)C(=O)c2cc(NC(=O)Cc3cn(C)c4ccccc34)ccc2O[C@@H]1CN(C)C(=O)Nc1ccc2c(c1)OCO2	-5	-14	-2	-98	9	1
O=C(NC1CCS(=O)(=O)C1)c1sc2ccccc2c1Cl (stereo not drawn)	3	-21	9	-6	.	-1
C[C@H](CO)N1C[C@H](C)[C@@H](CN(C)C(=O)c2ccccc2)OCc2ccccc2-c2c(n(C)c3ccccc23)C1=O	-4	15	0	-1	-9	-1
COc1cccc(-c2ccc(C3[C@H]4CNC[C@@H]3N4Cc3ccc(F)cc3)cc2)c1 (stereo partly drawn)	-15	20	-14	63*!	.	-1
O=C(Cn1nc(Cc2cccnc2)c2ccccc2c1=O)Nc1cc(F)ccc1F	26	-22	2	-5	-3	2
COc1ccccc1N(C(=O)CCl)c1cn(C(C)=O)c2ccccc12	.	2	48	28	9	-10
O=C(OCC12CC3CC(CC(C3)C1)C2)c1ccc(NCc2cc(O)ccc2O)cc1	157*	-11	6	56*	.	0
COc1cccc(-c2ccc(C3[C@H]4CNC[C@@H]3N4C(=O)Nc3ccc4c(c3)OCO4)cc2)c1 (stereo partly drawn)	-5	71*	-16	-78	.	-6
C[C@@H]1CCCCO[C@@H](CN(C)CC2CCCCC2)[C@H](C)CN([C@@H](C)CO)C(=O)c2cc(NC(=O)Nc3ccc(C(F)(F)F)cc3)ccc2O1	-20	44	6	76*	-6	0
COc1ccc(C(=O)O/N=C(\N)c2ccccn2)cc1	-7	-5	103*	44	-9	-2
Cn1c2ccccc2c2n[nH]c(=S)nc21	.	-9	.	11	-9	1
CCCCOC(=O)c1cc(=O)[nH]c2ccc(C)cc12	1	-14	7	2	.	-8
O=C(Nc1ccc(C(F)(F)F)cc1)N1[C@@H]2CNC[C@H]1C2c1ccc(-c2ccc(F)cc2)cc1 (stereo partly drawn)	-18	61*	-4	-11	.	-2
O=C(c1cccs1)N(Cc1ccc(Cl)cc1)C1CCS(=O)(=O)C1 (stereo not drawn)	48*	-4	8	-2	-1	0
CCOC(=O)c1ccc(NC(=O)c2cccc3c2C(=O)N(CC2CCCO2)C3)cc1 (stereo not drawn)	7	-57	0	2	8	-6
